# Data reported in PubChem BioAssay AID686978 (National Center for Advancing Translational Sciences (NCATS), 2013).
# “And” between values parts separate entries of the source, which are not always exact repeats. Equal values may be shown once. Out of some 420,000 compounds screened, about 64,000 (15%) were called active. About 27% were inconclusive and are not listed. The full list was thinned out, with actives kept by preference. Values without a mark were called inactive. Calls follow the shape of the dose curve; as a rule, active = well fitted inhibition curve with a large enough effect; inconclusive = small, poorly fitted or top-dose-only effect; inactive = flat fitted curve, though single readings scatter.
# Test: qHTS for Inhibitors of human tyrosyl-DNA phosphodiesterase 1 (TDP1): qHTS in cells in absence of CPT; also: nearly all actives have a fitted effect of over 55% in size
# Conditions: DT40 Tdp1-/- hTDP1 cells, no CPT, ATP luminescence, 48 h; series mostly up to 46.2 µM; activity change, negative = growth inhibition: at the top concentration
# Outline: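 Compound effects on proliferation are scored in DT40 Tdp1-/-;hTDP1 cells in the absence of CPT. ATP levels (CellTiter-Glo luminescence) are recorded after a ≥48 hr, 37 °C incubation.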
# % is scaled to controls: 0 for no effect and ±100 for the full control effect; potency is read from the fitted curve at half-maximal effect.
Structure (SMILES),Potency,"activity change, negative = growth inhibition"
N#CC(C#N)=Cc1cc(O)c(O)c([N+](=O)[O-])c1,–,-19.8%
CN(C)C(=O)Oc1ccc(NC(=O)N2CCOCC2)cc1,–,15.6%
COC1=CC=C2[C@H]3Cc4ccc(OC)c5c4[C@@]2(CCN3C)C1O5 (stereo partly drawn),–,-16.4%
CCN(CC)C(=O)c1ccc(NC(=O)c2cc(-n3cnnc3)ccc2Cl)cc1,–,-6.17%
CCOP(=O)(OCC)C(Cc1ccccc1)N=C(c1ccccc1)c1ccccc1 (stereo not drawn),14.6 µM (active),–
CN(C)C(=O)NC(O)C(Cl)(Cl)Cl (stereo not drawn),–,0.9%
CC=C(C)C(=O)OC1CCN2CC=C(COC(=O)C(O)(C(C)OC)C(C)(C)O)C12 (stereo not drawn),–,1.67%
c1ccc(CCCCN2CCC(c3ccccc3)CC2)cc1,11.9 µM (active) and 18.4 µM (active),–
O=C(Cc1ccc(Cl)cc1)NCCN1CCN(C(=O)Cc2ccc(Cl)cc2)CC1,–,-19.8%
CCOc1ccc(CN(CCCl)CCCl)cc1C(=O)OC,4.11 µM (active),–
COc1cc2c(cc1OC)[C@@H]1C(=O)c3ccc(O)c(CC=C(C)C)c3OC1CO2 (stereo partly drawn),–,-17.4%
CCOC(=O)C(O)(c1ccc(N=Cc2ccccc2O)c(C)c1)C(F)(F)F (stereo not drawn),–,26.3%
COC(=O)C1=C(c2cc3ccccc3s2)C[C@@H]2CC[C@H]1N2C(=O)NCCO,–,-0.15%
CCOP(=O)(OCC)C(NC(=O)NC)C(N)=O (stereo not drawn),–,20.8%
COc1cccc(OC)c1C(=O)NC(=S)N1C[C@H]2C[C@H](C1)c1cccc(=O)n1C2,–,0.63%
C[C@@H]1CC[C@@]2(OC1)O[C@H]1C[C@H]3[C@@H]4CC=C5C[C@@H](O)[C@H](O)C[C@]5(C)C4CC[C@]3(C)[C@H]1[C@@H]2C (stereo partly drawn),18.4 µM (active),–
CCCOC(=O)C1C2c3ccccc3C(c3ccccc32)C1C(=O)O (stereo not drawn),–,-12.7%
COc1ccc(NC(=O)c2cn(CCC#N)nc2-c2ccc([N+](=O)[O-])cc2)cc1,–,2.67%
CC1CCC(N(C)C2CCN(C)CC2)CC1 (stereo not drawn),–,-18.5%
COc1ccc(-c2nc(CS(=O)CC(=O)N3CCC4(CC3)OCCO4)c(C)o2)cc1 (stereo not drawn),–,2.45%
Cc1ccc(NC(=O)N(Cc2ccc3c(c2)OCO3)C2CCN(Cc3ccccc3)CC2)cc1F,23.1 µM (active),–
CCN1c2nc3c(C)cccn3c(=O)c2CC2(C(=O)N(C)C(=O)N(C)C2=O)C1C (stereo not drawn),–,-4.11%
CCOC(=O)CC1=C(C(=O)OCC)C2(C(=O)N1)C(C(=O)OC)=C(N)Oc1ccccc12 (stereo not drawn),–,0.689%
C[C@]12CCCCC1=CC(=O)C1C2CC[C@@]2(C)C1C[C@@H](F)[C@@H]2O (stereo partly drawn),16.4 µM (active),–

Structure (SMILES),Potency,"activity change, negative = growth inhibition"
CC(C)C(N)C(=O)OCCOCn1cnc2c(=O)[nH]c(N)nc21 (stereo not drawn),4.11 µM (active),–
c1ccc2sc(C3CCCNC3)nc2c1 (stereo not drawn),–,-13%
Fc1ccc(C(OCCN2CCN(C/C=C\c3ccccc3)CC2)c2ccc(F)cc2)cc1,6.68 µM (active),–
O=C1CC(=O)N(Cc2ccccc2)C(=O)N1CCCCCCN1C(=O)CC(=O)N(Cc2ccccc2)C1=O,–,2.08%
CCCN(C/C=C/I)C1CCc2ccc(O)cc2C1 (stereo not drawn),20.6 µM (active),–
CN(C)P(=S)(Nc1ccccc1)C(Cl)(Cl)Cl (stereo not drawn),–,-28.9%
Cc1cc(C(=O)OCC(=O)Nc2c(F)cccc2F)c(C)n1C1CC1,–,2.09%
COc1cccc(C(c2nnnn2-c2ccc3c(c2)OCCO3)N2CCC3(CC2)C(=O)NCN3c2ccccc2)c1OC (stereo not drawn),16.4 µM (active),–
COc1ccc(-c2nn(CCC#N)cc2C(=O)Nc2ccc(C(C)=O)cc2)cc1,–,5.46%
CC1=CC(=Cc2sc3ccccc3[n+]2C)C=C(C)O1,0.0164 µM (active),–
CCOC(=O)C1(c2ccccc2)CCN(CC(O)c2ccc(NC(C)=O)cc2)CC1 (stereo not drawn),–,-18.1%
C[C@]12CCC3C(CC[C@H]4[C@H](O)[C@H](O)CC[C@]34C)C1CCC2=O (stereo partly drawn),13 µM (active),–
Cc1ccc(-c2nc3ccccc3c(=O)n2-c2ccc(Br)cn2)cc1,–,-24.3%
COP(=O)(OC)C(NC(=O)c1ccc(C)cc1)C(Cl)(Cl)Cl (stereo not drawn),–,4.88%
COC1CC(OC2CC[C@@]3(C=O)C4CC[C@]5(C)C(C6=CC(=O)OC6)CC[C@@]5(O)C4CC[C@]3(O)C2)OC(C)C1O (stereo partly drawn),0.92 µM (active),–
CCC1(c2ccccc2)C(=O)NC(=O)N(C)C1=O (stereo not drawn),–,-2.29%
O=c1oc2ccccc2c(O)c1C(c1ccccc1O)c1c(O)c2ccccc2oc1=O,–,-17.6% [at 9.04 µM]
CCOC(=O)CC(SP1(=S)OCC2(CCCCO2)C(C2CCCCO2)O1)C(=O)OCC (stereo not drawn),–,-23.8%
C#C[C@]1(OC(=O)CCCCCC)CC[C@H]2[C@@H]3CCC4=CC(=O)CC[C@@H]4[C@H]3CC[C@@]21C,–,-21.7%
CN(C)S(=O)(=O)c1cc(C(=O)N2CCC(C(=O)O)(c3ccccc3)CC2)ccc1Cl,–,-3.11%
COc1ccc(NC(=O)N2CCC3(CC2)OCCO3)c(OC)c1,–,7.95%
CN1CCN(C(=O)O[C@@H]2c3nccnc3C(=O)N2c2ccc(Cl)cn2)CC1,–,-14.9%
O=C(N/N=C/c1c(O)n(C2CC2)c(=S)[nH]c1=O)c1ccccc1,–,2.47%
Oc1cc2c(cc1CN1CCN(c3ccccc3)CC1)OCO2,inactive,–
